Data on nine compounds can be found in PubChem BioAssay.

Assay [1] is described as follows: compound effects on lung adenocarcinoma cell viability – A549, calcein-AM fluorescence, 48 h, basal, profiling panel (AID 1162). Also: test concentration not given here. As to conditions: higher = more signal.
Assay [2] is described as follows: compound effects on differentiated 3T3-L1 adipocyte viability – cell-based, 3T3-L1 adipocytes, calcein-AM fluorescence, 48 h, basal, profiling panel (AID 1163). Also: test concentration not given here. As to conditions: 3T3-L1 adipocytes viability, higher = more signal.
Assay [3] in a line: compound effects on hepatocellular carcinoma cell viability – HepG2, calcein-AM fluorescence, 48 h, basal, profiling panel (AID 1164). Also: test concentration not given here. As to conditions: higher = more signal.
Assay [4] in a line: compound effects on multiple myeloma cell viability – MM1S, calcein-AM fluorescence, 48 h, basal, profiling panel (AID 1165). Also: test concentration not given here. As to conditions: higher = more signal.
Assay [5] in a line: calcein-AM signal in unstimulated myeloma cells – cell-based, calcein-AM fluorescence, 48 h, PK04 Diversity Set, profiling panel (AID 1166).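 Also: cells grown under basal conditions without added stimulus; test concentration not given here.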 As to conditions: RPMI8226 myeloma viability, higher = more signal.
A short description of assay [6]: JC-1 mitochondrial signal, unstimulated HepG2 cells – cell-based, JC-1 fluorescence, 24 h, 100 nL compound, profiling panel (AID 1167). Also: test concentration not given here. The following applies: HepG2 mitochondrial potential, higher = more signal.
A short description of assay [7]: JC-1 mitochondrial signal, unstimulated adipocytes – cell-based, JC-1 fluorescence, 3T3-L1 adipocytes, 24 h, 100 nL compound, profiling panel (AID 1168). Also: test concentration not given here. The following applies: JC-1 mitochondrial fluorescence, higher = more signal, called active from +8 up or from −8 down.
A short description of assay [8]: JC-1 mitochondrial signal, unstimulated myeloma cells – cell-based, JC-1 fluorescence, RPMI8226, 24 h, 100 nL compound, profiling panel (AID 1169). Also: test concentration not given here. The following applies: JC-1 mitochondrial potential fluorescence, higher = more signal.
Assay [9] can be described thus: JC-1 mitochondrial signal, unstimulated MM1S myeloma – cell-based, JC-1 fluorescence, 24 h, 100 nL compound, profiling panel (AID 1170). Also: test concentration not given here. The following applies: MM1S mitochondrial potential, higher = more signal.
Assay [10] in a line: resazurin metabolic signal in A549 cells – cell-based, resazurin fluorescence, 24 h, PK04 Diversity Set, profiling panel (AID 1171). Also: test concentration not given here. The following applies: A549 viability, higher = more signal, called active from +8 up or from −8 down. For orientation: Resazurin is reduced to fluorescent resorufin, in cell work by metabolically active cells.
The nature of assay [11]: resazurin metabolic signal in HepG2 cells – cell-based, resazurin fluorescence, 24 h, PK04 Diversity Set, profiling panel (AID 1172). Also: test concentration not given here. The following applies: HepG2 viability, higher = more signal.
Assay [12] is described as follows: budding yeast growth changes without added modifier – OD600, strain BY4716, 24 h, basal condition, primary screen (AID 1173). The following applies: S. cerevisiae BY4716 growth, OD600, 24 h; higher = more signal, called active from +8 up or from −8 down.
Assay [13] in a line: viability profiling in MM1S myeloma cells – cell-based, resazurin fluorescence, basal, 24 h, PK04 Diversity Set, profiling panel (AID 1174). Also: test concentration not given here. As to conditions: higher = more signal, called active from +8 up or from −8 down.
Assay [14] has as its target Dihydroorotate dehydrogenase (quinone), mitochondrial (Plasmodium falciparum (isolate 3D7)) (UniProt Q08210). Nature of the assay: inhibition of P. falciparum DHODH – biochemical, C-terminal His tag, absorbance 600 nm, primary screen (AID 1175).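 Also: recombinant parasite enzyme with a five histidine tag at its C terminus; test concentration not given here.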 The following applies: PfDHODH enzyme, DCIP absorbance 600 nm; higher = more signal, called active from +8 up or from −8 down.

The nature of assay [15]: inhibition of PAO1 biofilm formation – strain PAO1, LB-PBS medium, absorbance 600 nm, primary screen (AID 1176). Also: test concentration not given here. As to conditions: P. aeruginosa PAO1 growth/biofilm, A600, 12 h; higher = more signal.
Assay [16] in a line: growth modulation of vineyard yeast isolate – strain RM11-1a, OD600, basal, 24 h, primary screen (AID 1177).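 Also: cultures grown under basal conditions with no added stressor; test concentration not given here.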 As to conditions: S. cerevisiae RM11-1a growth, OD600, 24 h; higher = more signal, called active from +8 up or from −8 down.
The nature of assay [17]: growth of efflux-deficient E. coli DRC39 – strain DRC39, OD650, 24 h, E. coli filamentation inducers, primary screen (AID 1178).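 Also: growth measured as culture turbidity by optical density at 650 nm; test concentration not given here.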 As to conditions: E. coli DRC39 acrAB, higher = more signal, called active from +8 up or from −8 down.
Assay [18] is described as follows: growth of efflux-deficient E. coli DRC39 – strain DRC39, OD650, 48 h, E. coli filamentation inducers, primary screen (AID 1179).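 Also: screen aims at cell division blockers that make cells filament.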 As to conditions: E. coli DRC39 delta-acrAB growth, higher = more signal, called active from +8 up or from −8 down.
Assay [19] is described as follows: viability profiling in RPMI8226 myeloma cells – cell-based, resazurin fluorescence, basal, 24 h, PK04 Diversity Set, profiling panel (AID 1180).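 Also: RPMI8826 multiple myeloma cell line at 5000 cells per well; test concentration not given here.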 The following applies: higher = more signal.
Assay [20] concerns the target E3 ubiquitin-protein ligase XIAP (Homo sapiens) (UniProt P98170). Nature of the assay: small molecules binding XIAP protein – biophysical, small-molecule microarray, fluorescence 635 nm, primary screen (AID 1181).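 Also: score merges 667 nm emission and signal to noise over triplicate slides.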 The following applies: higher = more signal.

Activity calls are given as the source filed them. Unless noted, no rule for the calls is given here.

Sequence of E3 ubiquitin-protein ligase XIAP (Homo sapiens) (P98170 whole entry, looked up): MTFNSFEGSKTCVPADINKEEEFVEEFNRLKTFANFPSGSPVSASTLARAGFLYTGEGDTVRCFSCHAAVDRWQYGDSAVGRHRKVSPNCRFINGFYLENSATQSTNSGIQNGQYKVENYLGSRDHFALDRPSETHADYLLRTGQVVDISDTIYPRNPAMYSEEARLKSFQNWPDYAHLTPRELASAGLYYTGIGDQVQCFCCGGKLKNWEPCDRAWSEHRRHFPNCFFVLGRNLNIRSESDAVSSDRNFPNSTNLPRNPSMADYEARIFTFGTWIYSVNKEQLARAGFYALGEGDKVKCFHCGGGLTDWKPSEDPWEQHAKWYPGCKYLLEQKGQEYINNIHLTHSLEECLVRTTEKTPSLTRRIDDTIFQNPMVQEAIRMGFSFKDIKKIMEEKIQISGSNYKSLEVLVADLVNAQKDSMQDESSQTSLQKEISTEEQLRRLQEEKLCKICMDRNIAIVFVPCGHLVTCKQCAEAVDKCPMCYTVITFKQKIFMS
Sequence of Dihydroorotate dehydrogenase (quinone), mitochondrial (Plasmodium falciparum (isolate 3D7)) (Q08210 whole entry, looked up): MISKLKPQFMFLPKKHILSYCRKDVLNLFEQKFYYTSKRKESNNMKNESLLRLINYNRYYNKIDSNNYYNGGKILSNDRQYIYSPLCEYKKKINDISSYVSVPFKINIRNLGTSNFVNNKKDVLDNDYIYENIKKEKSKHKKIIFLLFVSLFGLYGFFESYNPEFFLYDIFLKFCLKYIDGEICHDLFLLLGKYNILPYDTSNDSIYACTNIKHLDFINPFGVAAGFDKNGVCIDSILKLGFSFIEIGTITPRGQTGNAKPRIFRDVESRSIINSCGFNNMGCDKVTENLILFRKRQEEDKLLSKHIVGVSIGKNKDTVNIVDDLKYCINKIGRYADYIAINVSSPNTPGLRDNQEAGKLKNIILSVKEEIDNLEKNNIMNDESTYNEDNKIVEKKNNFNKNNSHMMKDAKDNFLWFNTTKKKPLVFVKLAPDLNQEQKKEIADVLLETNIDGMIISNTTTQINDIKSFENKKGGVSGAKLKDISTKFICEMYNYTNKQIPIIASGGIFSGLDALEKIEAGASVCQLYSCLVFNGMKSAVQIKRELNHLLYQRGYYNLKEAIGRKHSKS

`CCOC(=O)C1=CCC(C(C)(C)C)N(S(=O)(=O)c2ccc(C)cc2)C1` (stereo not given): the z-score in [1] was -0.723; in assay [2], -0.194; in assay [3], -0.157; in assay [4], -2.31; in [5], -1.28; in assay [6], -1. Further, the z-score in [7] is 0.161 (inactive); in [8] it was -0.1; in assay [9], -0.562; in assay [10], 0.613 (inactive); in assay [11], -0.462; in assay [12], 0.586 (inactive). Moreover, the z-score in assay [13] is -0.0359 (inactive); in assay [15], -0.321 (inactive); in [16], 1.29 (inactive); in assay [17], -0.021 (inactive); in assay [18], -0.52 (inactive); in [19], -0.719. Besides, the composite z-score was 0.406 (inactive) in assay [14] and -0.0476 in assay [20].

Regarding `O=C1O[C@@H](c2ccccc2)[C@@H](c2ccccc2)N2[C@@H](c3ccc(O)cc3)[C@]3(C(=O)Nc4ccc(C#CC5(O)CCCCCC5)cc43)[C@@H](C(=O)N3CCCCCCC3)[C@H]12`, the z-score was 0.476 in assay [1]; 0.49 in assay [2]; 1.04 in assay [3]; 0.0939 in assay [4]; -1.34 in [5]; -1.36 in [6]. Besides, the z-score in [7] was 0.076 (inactive); in assay [8], -0.764; in assay [9], -0.664; in assay [10], -0.314 (inactive); in assay [11], 0.366; in assay [12], -0.479 (inactive). Besides, the z-score in [13] was -0.895 (inactive); in [15], 1.89 (inactive); in assay [16], 0.141 (inactive); in [17], -0.284 (inactive); in [18], 0.38 (inactive); in assay [19] it was -0.884. Moreover, the composite z-score in assay [14] is 0.916 (inactive); in assay [20], 0.479.

In the case of `COc1ccc(C#Cc2ccc3c(c2)[C@]2(C(=O)N3)[C@H](c3ccc(O)cc3)N3[C@H](c4ccccc4)[C@H](c4ccccc4)OC(=O)[C@H]3[C@@H]2C(=O)NC[C@H](O)c2ccccc2)cc1`, the z-score is -1.1 in assay [1]; 0.72 in assay [2]; -0.513 in assay [3]; -3 in assay [4]; -4.58 in assay [5]; -1.8 in assay [6]. For the same compound, the z-score in assay [7] was 1.94 (inactive); in [8], -1.12; in assay [9], -1.3; in assay [10] it was -0.475 (inactive); in [11], -0.689; in assay [12], 1.81 (inactive). The z-score in assay [13] was -2.56 (inactive); in [15], 0.325 (inactive); in [16], 2.71 (inactive); in assay [17], 0.106 (inactive); in assay [18], 0.105 (inactive); in [19] it was -4.1. In addition, the composite z-score is -3.64 (inactive) in assay [14] and -0.0749 in [20].

With `C=C(CCCC)/C(=C/C[C@H](OC(C)=O)c1ccc(CO)o1)c1cnc2ccccc2c1`, the z-score in assay [1] is 0.0278; in assay [2], -0.229; in assay [3], 0.311; in assay [4], -2.01; in [5], -0.889; in [6], -1.04. The z-score was -0.779 (inactive) in [7]; -0.143 in [8]; -0.238 in assay [9]; 0.398 (inactive) in assay [10]; -0.0826 in assay [11]; -0.143 (inactive) in assay [12]. In addition, the z-score in assay [13] is -0.735 (inactive); in assay [15], 1.58 (inactive); in assay [16], 1.66 (inactive); in [17], 0.18 (inactive); in [18] it was 0.284 (inactive); in assay [19], 0.137. Further, the composite z-score in assay [14] was -6.03 (inactive); in assay [20], 0.0426.

`CO[C@H]1O[C@H](CO)[C@@H](OC(=O)Nc2ccc(Oc3ccccc3)cc2)[C@H](OC(=O)Nc2ccccc2)[C@H]1OC(=O)Nc1ccccc1`: the z-score was -1.63 in assay [1]; 0.547 in [2]; -3.37 in assay [3]; -2.24 in assay [4]; -3.61 in [5]; -0.684 in assay [6]. The z-score was 1.2 (inactive) in assay [7]; -1.31 in [8]; -0.427 in assay [9]; -3.41 (inactive) in assay [10]; -2.18 in [11]; -0.494 (inactive) in [12]. Besides, the z-score in assay [13] is -2.36 (inactive); in [15] it was 1.97 (inactive); in assay [16] it was 2.67 (inactive); in [17] it was 1.57 (inactive); in assay [18] it was 0.561 (inactive); in [19] it was -2.48. In addition, the composite z-score in assay [14] was -0.996 (inactive); in assay [20], 0.0668.

Turning to `C=CCNC(=O)[C@@H]1[C@H]2C(=O)O[C@H](c3ccccc3)[C@H](c3ccccc3)N2[C@H](c2ccc(OCCO)cc2)[C@@]12C(=O)Nc1ccccc12`, the z-score was 1.66 in assay [1]; 1.59 in [2]; 0.521 in assay [3]; 0.491 in [4]; 0.0581 in [5]; -0.912 in assay [6]. The z-score was 1.01 (inactive) in assay [7]; -0.725 in assay [8]; 0.224 in [9]; -0.0995 (inactive) in [10]; 0.61 in [11]; -1.67 (inactive) in assay [12]. The z-score was -0.0761 (inactive) in assay [13]; 3.15 (inactive) in assay [15]; -0.412 (inactive) in [16]; 1.34 (inactive) in [17]; 0.548 (inactive) in [18]; -0.0855 in [19]. Further, the composite z-score in assay [14] is -2.04 (inactive); in assay [20] it was 0.0192.

On to `CC(C)NC(=O)[C@@H]1c2ccccc2C(=O)N(Cc2ccccc2Cl)[C@H]1c1ccc(CO)cc1`, for which the z-score is 1.97 in assay [1]; 0.84 in assay [2]; 1.23 in assay [3]; 0.0027 in assay [4]; 0.665 in [5]; 2.42 in [6]. The z-score was -0.466 (inactive) in assay [7]; -0.195 in assay [8]; -0.615 in assay [9]; 1.46 (inactive) in assay [10]; 1.6 in [11]; -0.197 (inactive) in [12]. For the same compound, the z-score is -0.27 (inactive) in assay [13]; 0.183 (inactive) in assay [15]; 0.358 (inactive) in [16]; 0.696 (inactive) in assay [17]; 0.661 (inactive) in [18]; 0.131 in assay [19]. In addition, the composite z-score in assay [14] was 0.233 (inactive); in assay [20], 0.103.

For the compound `CCOC(=O)[C@H]1C/C=C/C[C@H](C(=O)OCC)C(=O)O[C@H]2[C@@H](OC)O[C@H](CO)[C@@H](OC(=O)Nc3ccc4c(c3)OCO4)[C@@H]2OC1=O`, the z-score is -2.58 in [1]; -0.256 in assay [2]; -5 in assay [3]; -3.35 in assay [4]; -4.14 in assay [5]; -3.1 in assay [6]. For the same compound, the z-score in [7] is 1.56 (inactive); in assay [8], -0.975; in assay [9], -1.75; in [10] it was -5 (inactive); in [11], -4.19; in assay [12], 0.273 (inactive). In addition, the z-score in assay [13] was -6.98 (inactive); in assay [15] it was 1.2 (inactive); in assay [16], 1.06 (inactive); in assay [17], 1.03 (inactive); in [18], 1.53 (inactive); in assay [19], -6.84. Moreover, the figures for the composite z-score in assay [14] and in assay [20] were 0.0446 (inactive) and -0.102, respectively.

As to `C=CC[C@@]1(C(=O)O)N=C(c2ccc(OCCCO)cc2)O[C@@H]1c1ccccc1N=[N+]=[N-]`, the z-score in assay [1] was 0.179; in assay [2], -0.76; in assay [3] it was 0.47; in [4], -0.756; in [5] it was -0.577; in assay [6], -1.95. Besides, the z-score in assay [7] was -0.366 (inactive); in [8] it was -0.919; in assay [9], -0.947; in assay [10], -0.514 (inactive); in assay [11], 0.0725; in assay [12], -0.769 (inactive). The z-score was -0.702 (inactive) in [13]; 0.976 (inactive) in [15]; 0.15 (inactive) in assay [16]; 0.236 (inactive) in assay [17]; -0.154 (inactive) in assay [18]; -0.0493 in [19]. For the same compound, the values for the composite z-score in assay [14] and in assay [20] were 0.535 (inactive) and -0.0559, respectively.
